From PubChem BioAssay (EPA / NIEHS)
Some compounds were tested as several samples or in several runs, with calls that do not always agree. Activity calls are given as the source filed them. Rule for the calls: active = hit-call score of the fitted dose curve at least 0.9, where 1 is the maximum; inactive = score below 0.9.

Tests used:
[1] = read-out: Macrophage colony-stimulating factor (MCSF), CSF1 (gene 1435); assay: BSK_hDFCGF_MCSF: BioMAP Diversity Plus: hDFCGF Assay for Macrophage colony-stimulating factor (MCSF) Biomarker Activity (AID 2283060); settings: primary human foreskin fibroblasts; actives raise or lower the signal
Outline: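 fibroblasts (human foreskin, primary), 24 h post-dose; M-CSF by ELISA; bidirectional fit, DMSO = baseline.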

[2] = BSK_hDFCGF_SRB: Viability Assessment in the BioMAP Diversity Plus: hDFCGF Assay (AID 2283061); settings: primary human foreskin fibroblasts;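 note: cells exposed to compound for 24 h before the read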
Outline: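 SRB-based viability read on primary human skin fibroblasts at 24 h: TCA fixation, 0.1% dye, 560 nm. Gain or loss of signal is fitted against the DMSO negative control.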

[3] = read-out: Monokine induced gamma interferon (MIG), CXCL9 (gene 4283); assay: BSK_hDFCGF_MIG: BioMAP Diversity Plus: hDFCGF Assay for Monokine induced gamma interferon (MIG) Biomarker Activity (AID 2283063); settings: primary human foreskin fibroblasts; actives raise or lower the signal
Outline: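 Endpoint derived by bidirectional fitting relative to DMSO; MIG quantified via ELISA in primary human foreskin fibroblasts harvested 24 h after dosing.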

[4] = read-out: Matrix Metallopeptidase 1 (MMP1), MMP1 (gene 4312); assay: BSK_hDFCGF_MMP1: BioMAP Diversity Plus: hDFCGF Assay for Matrix Metallopeptidase 1 (MMP1) Biomarker Activity (AID 2283064); settings: primary human foreskin fibroblasts; actives raise or lower the signal
Outline: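 hDFCGF primary fibroblasts (human foreskin); chemical added; 24 h; MMP1 by ELISA; bidirectional fit vs DMSO.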

[5] = read-out: Plasminogen activator inhibitor-1 (PAI1), SERPINE1 (gene 5054); assay: BSK_hDFCGF_PAI1: BioMAP Diversity Plus: hDFCGF Assay for Plasminogen activator inhibitor-1 (PAI1) Biomarker Activity (AID 2283066); settings: primary human foreskin fibroblasts; actives raise or lower the signal
Outline: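 PAI-1 levels, determined by ELISA, served as the endpoint in human foreskin fibroblast cultures exposed to compound for 24 h, with DMSO as baseline.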

[6] = read-out: Intercellular Adhesion Molecule 1 (ICAM1), ICAM1 (gene 3383); assay: BSK_KF3CT_ICAM1: BioMAP Diversity Plus: KF3CT Assay for Intercellular Adhesion Molecule 1 (ICAM1) Biomarker Activity (AID 2283067); settings: primary human keratinocytes with fibroblasts; actives raise or lower the signal
Outline: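 Bidirectional curve fitting against a DMSO baseline was applied to ICAM-1 ELISA signal from primary human skin co-cultures harvested 24 h after treatment, with SRB staining of parallel wells for overt cytotoxicity.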

[7] = read-out: Interferon-gamma inducible Protein 10 (IP10), CXCL10 (gene 3627); assay: BSK_KF3CT_IP10: BioMAP Diversity Plus: KF3CT Assay for Interferon-gamma inducible Protein 10 (IP10) Biomarker Activity (AID 2283068); settings: primary human keratinocytes with fibroblasts; actives raise or lower the signal
Outline: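 In a primary skin co-culture of keratinocytes and fibroblasts, IP-10 is quantified by ELISA at 24 h after dosing. SRB staining of parallel wells monitors overt toxicity. Curves are fitted both directions against DMSO.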

[8] = BSK_KF3CT_SRB: Viability Assessment in the BioMAP Diversity Plus: KF3CT Assay (AID 2283069); settings: primary human keratinocytes with fibroblasts;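 note: total protein by sulforhodamine B staining as a cytotoxicity measure; read 24 h after compound addition; fitted for both signal gain and loss against DMSO baseline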
Outline: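 Keratinocytes co-cultured with foreskin fibroblasts (human primary); chemical added, 24 h; fix 10% TCA, stain 0.1% SRB, A560. Bidirectional fit vs DMSO.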

[9] = read-out: Interleukin-1 alpha (IL1a), IL1A (gene 3552); assay: BSK_KF3CT_IL1a: BioMAP Diversity Plus: KF3CT Assay for Interleukin-1 alpha (IL1a) Biomarker Activity (AID 2283070); settings: primary human keratinocytes with fibroblasts; actives raise or lower the signal
Outline: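 Chemicals were dosed onto co-cultured human keratinocytes and foreskin fibroblasts, IL-1a was quantified by ELISA at 24 h, and activity was fitted in both directions relative to DMSO controls.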

[10] = read-out: TIMP metallopeptidase inhibitor 2 (TIMP2), TIMP2 (gene 7077); assay: BSK_KF3CT_TIMP2: BioMAP Diversity Plus: KF3CT Assay for TIMP metallopeptidase inhibitor 2 (TIMP2) Biomarker Activity (AID 2283071); settings: primary human keratinocytes with fibroblasts; actives raise or lower the signal
Outline: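 Keratinocyte–fibroblast co-culture, 24 h exposure; TIMP-2 ELISA, DMSO-normalised bidirectional fit. Parallel SRB (0.1%, TCA-fixed, 560 nm) total-protein staining gauges cytotoxicity.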

[11] = read-out: C-C motif chemokine 2 (Homo sapiens) (UniProt P13500); assay: BSK_KF3CT_MCP1: BioMAP Diversity Plus: KF3CT Assay for Monocyte Chemoattractant Protein 1 (MCP1/CCL2) Biomarker Activity (AID 2283073); settings: primary human keratinocytes with fibroblasts; actives raise or lower the signal
Outline: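 Biomarker MCP-1 is measured by ELISA in primary human keratinocytes co-cultured with foreskin fibroblasts, 24 h after chemical treatment; DMSO serves as the negative control and activity baseline.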

[12] = read-out: Matrix Metallopeptidase 9 (MMP9), MMP9 (gene 4318); assay: BSK_KF3CT_MMP9: BioMAP Diversity Plus: KF3CT Assay for Matrix Metallopeptidase 9 (MMP9) Biomarker Activity (AID 2283074); settings: primary human keratinocytes with fibroblasts; actives raise or lower the signal;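 for AC50: MMP9 protein level quantified by ELISA in the co-culture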
Outline: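 Human keratinocyte/foreskin fibroblast co-culture; compound added; 24 h; MMP-9 by ELISA; bidirectional fit vs DMSO baseline.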

[13] = read-out: urokinase plasminogen activator (uPA), PLAU (gene 5328); assay: BSK_KF3CT_uPA: BioMAP Diversity Plus: KF3CT Assay for urokinase plasminogen activator (uPA) Biomarker Activity (AID 2283075); settings: primary human keratinocytes with fibroblasts; actives raise or lower the signal
Outline: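 ELISA readout of uPA, analyzed for signal gain or loss relative to DMSO, from a human primary keratinocyte–foreskin fibroblast co-culture measured 24 h after chemical treatment.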

CD40, CD40 (gene 958) = assay: BSK_LPS_CD40: BioMAP Diversity Plus: LPS Assay for CD40 Biomarker Activity (AID 2283076); settings: primary human HUVEC with PBMC; actives raise or lower the signal
Outline: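 Using a multiplexed primary human co-culture (umbilical vein endothelium plus PBMC), CD40 was read by ELISA 24 h after dosing, with cytotoxicity tracked by sulforhodamine B staining of parallel cultures and activity fitted bidirectionally versus DMSO.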

[14] = read-out: Interleukin-8 (IL8), CXCL8 (gene 3576); assay: BSK_LPS_IL8: BioMAP Diversity Plus: LPS Assay for Interleukin-8 (IL8) Biomarker Activity (AID 2283078); settings: primary human HUVEC with PBMC; actives raise or lower the signal
Outline: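 In this LPS system, chemical-treated human umbilical vein endothelium/PBMC co-cultures were harvested at 24 h for IL-8 ELISA.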

[15] = BSK_LPS_SRB: Viability Assessment in the BioMAP Diversity Plus: LPS Assay (AID 2283079); settings: primary human HUVEC with PBMC;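 note: total protein by sulforhodamine B absorbance as a cytotoxicity measure; measured one day after compound addition; fitted in both directions against DMSO so loss or gain of signal counts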
Outline: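 Cytotoxicity endpoint in human endothelial–PBMC co-culture: 24 h exposure, then SRB (0.1%) staining, 560 nm read.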

[16] = read-out: TIMP metallopeptidase inhibitor 1 (TIMP1), TIMP1 (gene 7076); assay: BSK_hDFCGF_TIMP1: BioMAP Diversity Plus: hDFCGF Assay for TIMP metallopeptidase inhibitor 1 (TIMP1) Biomarker Activity (AID 2283062); settings: primary human foreskin fibroblasts; actives raise or lower the signal
Outline: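 Bidirectional curve fitting against DMSO baseline yielded this endpoint, based on ELISA detection of TIMP-1 in primary human foreskin fibroblasts exposed to compound for 24 h.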

[17] = read-out: Transforming growth factor beta 1 (TGFb1), TGFB1 (gene 7040); assay: BSK_KF3CT_TGFb1: BioMAP Diversity Plus: KF3CT Assay for Transforming growth factor beta 1 (TGFb1) Biomarker Activity (AID 2283072); settings: primary human keratinocytes with fibroblasts; actives raise or lower the signal
Outline: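 Signal changes in either direction, relative to DMSO, define activity here. TGF-b1 is read by ELISA from a human keratinocyte-fibroblast co-culture 24 h post-dose.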

[18] = read-out: Vascular cell adhesion molecule 1 (VCAM1), VCAM1 (gene 7412); assay: BSK_hDFCGF_VCAM1: BioMAP Diversity Plus: hDFCGF Assay for Vascular cell adhesion molecule 1 (VCAM1) Biomarker Activity (AID 2283065); settings: primary human foreskin fibroblasts; actives raise or lower the signal
Outline: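 Measured after 24 h chemical treatment of primary human skin fibroblasts, VCAM-1 was detected by ELISA and concentration-response analysed in both directions versus DMSO vehicle.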

Measured: AC50

OCCCC(F)(F)C(F)(F)C(F)(F)F
not listed: [16] | [17] | [18]
inactive: all other assays above

O=C(CC(=O)C(F)(F)C(F)(F)F)C(F)(F)F
not listed: [2] | [17] | [18]
inactive: all other assays above

CO[Si](OC)(c1ccccc1)c1ccccc1
active: [1] 32.5 µM | [8] 32.6 µM | [10] 30.9 µM | [17] 30.1 µM | [11] 31.6 µM | [12] 31.3 µM | [13] 28.9 µM
not listed: [2] | [16] | [18]
inactive: all other assays above

O=C(O)C(F)(F)C(F)(F)C(F)(F)F
not listed: [2] | [16] | [17]
inactive: all other assays above

O=C(O)C(F)(F)C(F)(F)C(F)(F)C(F)(F)C(F)(F)C(F)(F)C(F)(F)C(F)(F)C(F)(F)C(F)(F)C(F)(F)C(F)(F)C(F)(F)F
inactive: [1] | [3] | [4] | [18] | [5] | [6] | [7] | [8] | [9] | [10] | [11] | [12] | [13] | CD40, CD40 (gene 958) | [14] | [15]
active: [14] 2.24 µM

FC(F)(F)C(F)(F)C(F)(F)N(C(F)(F)C(F)(F)C(F)(F)F)C(F)(F)C(F)(F)C(F)(F)F
not listed: [2] | [16] | [17] | [18]
inactive: all other assays above
